GCN5L2 inh: qHTS Assay for Inhibitors of GCN5L2 | Histone acetyltransferase KAT2A (Homo sapiens), Q92830 | GCN5L2 HAT assay, ThioGlo1 CoA-SH fluorescence | Potency, µM (doses to about 58.9 µM), for the others: at the highest dose activity change, negative = inhibition, usual class: inhibitors | hit rate 0.21% among 390,000
Target sequence (Q92830 whole entry, looked up): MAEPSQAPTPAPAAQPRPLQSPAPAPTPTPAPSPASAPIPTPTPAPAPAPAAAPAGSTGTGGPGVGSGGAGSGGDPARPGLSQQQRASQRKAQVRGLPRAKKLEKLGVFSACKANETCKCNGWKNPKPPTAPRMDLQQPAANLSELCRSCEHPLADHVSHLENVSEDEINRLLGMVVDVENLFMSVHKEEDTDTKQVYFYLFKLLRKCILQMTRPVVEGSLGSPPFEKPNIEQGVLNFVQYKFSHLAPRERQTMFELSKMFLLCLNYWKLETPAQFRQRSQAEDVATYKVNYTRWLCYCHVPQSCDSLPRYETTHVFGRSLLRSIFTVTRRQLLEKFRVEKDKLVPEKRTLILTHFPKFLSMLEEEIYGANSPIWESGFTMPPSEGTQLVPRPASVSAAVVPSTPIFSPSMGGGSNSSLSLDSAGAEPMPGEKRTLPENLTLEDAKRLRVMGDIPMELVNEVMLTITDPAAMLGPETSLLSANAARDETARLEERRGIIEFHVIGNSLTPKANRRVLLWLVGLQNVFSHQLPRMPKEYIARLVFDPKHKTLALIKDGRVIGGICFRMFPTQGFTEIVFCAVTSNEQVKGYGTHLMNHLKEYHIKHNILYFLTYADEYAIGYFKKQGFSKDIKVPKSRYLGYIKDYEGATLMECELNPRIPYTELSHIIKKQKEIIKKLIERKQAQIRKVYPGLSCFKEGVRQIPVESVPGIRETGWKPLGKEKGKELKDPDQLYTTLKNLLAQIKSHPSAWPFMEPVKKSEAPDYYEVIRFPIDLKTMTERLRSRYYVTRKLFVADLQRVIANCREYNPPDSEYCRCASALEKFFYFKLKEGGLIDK
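Enzyme at 20nM final was mixed with library compounds for 15 min at room temperature. Peptide H3(1-25) at 75uM, acetyl-CoA at 70uM and ThioGlo1 at 50uM were then added. Plates were read immediately and after 20 min (Ex340nm/Em540nm).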
VDR inhibitor: Inhibitors of the vitamin D receptor (VDR): qHTS. Vitamin D3 receptor (Homo sapiens), P11473. VDR-SRC2-3 peptide fluorescence polarization, 2 h. Potency, µM, inactives show max response, negative = inhibition, most hits filed as inhibitors. hit rate 0.93% among 400,000. AID 504847, 2011
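Inhibition of the VDR/SRC2-3 peptide interaction is quantified by fluorescence polarization. Compounds (23 nl, pintool) incubate with the reagents for 2 hours at ambient room temperature.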
TrxR1 substrate: qHTS Assay for Substrates of Mammalian Selenoprotein Thioredoxin Reductase 1 (TrxR1): qHTS. Thioredoxin reductase 1, cytoplasmic (Rattus norvegicus), O89049. purified TrxR1 substrate turnover, NADPH consumption readout. Potency, µM (top dose mostly 114 µM), for the others: at the top dose activity change, negative = substrate turnover. hit rate 0.01% among 390,000. AID 588456, 2011; note: nearly all actives have a fitted effect of over 50% in size
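Rat TrxR1, dispensed at 90 nM, was prereduced with 400 uM NADPH (final) for 5 min at ~22 deg C, then incubated with compound 15 min before 400 uM selenite. A first-read NADPH fluorescence drop versus no-compound background flagged substrates.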
TrxR1 inh: qHTS Assay for Inhibitors of Mammalian Selenoprotein Thioredoxin Reductase 1 (TrxR1): qHTS | Thioredoxin reductase 1, cytoplasmic (Rattus norvegicus), O89049 | recombinant rTrxR1, NADPH fluorescence consumption, selenite substrate | Potency, µM (doses to about 114 µM), inactives show at the highest dose activity change, negative = inhibition, actives largely listed as inhibitors | hit rate 1% among 390,000; note: nearly all actives have a fitted effect of over 65% in size
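Rat TrxR1 (90 nM in the dispensed reagent) was pre-reduced with 400 uM NADPH for 5 min at room temperature, then incubated with compound for 15 min. After 400 uM selenite was added, NADPH fluorescence (Ex 340/Em 450 nm) was followed for 8 min.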
Numbers without * were called inactive; ? = inconclusive; . = no result shown; ! = repeats disagree; [ ] = dose if it differs, or a comment. Compounds with a hit are over-represented: about 1.8% of the library has one in this group of screens. Calls come from the whole dose curve; as a rule, active = well fitted curve in the direction sought with a large enough effect; inconclusive = small, poorly fitted or top-dose-only effect, or another doubt; inactive = no such curve, though single readings can be large; an effect the other way counts as inactive or inconclusive. % is set by controls: 0 for no effect and ±100 for the full control effect; potency is the fitted concentration of half-maximal effect.

SMILES	GCN5L2 inh	VDR inhibitor	TrxR1 substrate	TrxR1 inh
COc1ccccc1NC(=O)CCCC(=O)OCC(=O)c1ccc(F)cc1	-3%	-5%	3%	12%
CCOC(=O)c1ccc(-n2c(CCC(=O)O)ccc2-c2ccccc2)cc1O	-3%	?	2%	50µM*
COC(=O)c1sc(N)c(C(=O)OC)c1Cn1ncc(Cl)c(Cl)c1=O	-11%	?	1%[57.1 µM]	2.5µM*
Cc1ccc(C2=NS(=O)(=O)N(C)C(C(=O)N3CCOCC3)=C2)cc1	10µM*	1%	-1%[57.1 µM]	-6%[57.1 µM]
CCC(=O)c1ccc2c(c1)N(CCCN1CCN(CCO)CC1)c1ccccc1S2	-23%	?	.	.
CCCN(CCC)c1ccc(/C=C/c2sc3ccccc3[n+]2CCCCI)cc1	.	.	-6%[0.0914 µM]	?
Cc1ccc(-c2c(CN3CCN(c4cccc(C(F)(F)F)c4)CC3)csc2C)cc1	-4%	-1%	3%	21%
O=C1CC(Sc2ncccn2)C(=O)N1c1ccccc1 (configuration not stated)	0%	14%	-5%	-17%
Nc1cnccn1	.	.	117%	35%
CCCc1ccc(OC(C)C(=O)Nc2sc3c(c2C(=O)OC)CCCCC3)cc1 (configuration not stated)	-6%	89µM*	12%[11.4 µM]	5%
Cc1[nH]c2ccccc2c1C(=O)C(=O)N1CC=C(c2ccccc2)CC1	-3%	-7%	-10%	-25%
Cc1ccc(-c2nc3ccc(Cl)cn3c2Nc2ccccc2)o1	.	-21%	6%	?
CN(C)CCCN(C(=O)CCOc1ccccc1)c1nc2c(F)cccc2s1	-5%	?	18%[57.1 µM]	0.45µM*
O=CC(=O)c1ccc(F)cc1	.	.	5%	15%
CN(C)C(=O)c1ccc(-c2ccc3ncnc(Nc4ccc(F)cc4)c3c2)cc1	-18%	-8%	.	.
CS(=O)(=O)c1ccc(C(=O)NCCN2C(=O)S/C(=C\c3cccnc3)C2=O)cc1[N+](=O)[O-]	1%	-7%	-4%	18µM*
CC(=O)OCCNc1cc(SC(C)C)c2nonc2c1[N+](=O)[O-]	-9%	16%	-16%[57.1 µM]	4%[57.1 µM]
CN(C1CCCCC1)S(=O)(=O)c1ccc(S(=O)(=O)N2CCCC2)cc1	-14%	9%	9%	19%
COc1ccc(CCC(=O)NCc2ccco2)cc1	-8%	-10%	16%[57.1 µM]	11µM*
O=C(CN1C(=O)NC2(CCCCC2)C1=O)Oc1ccc2ccc(=O)oc2c1	-21%	8%	379%	50µM*
CCCCCCCCCCC1=C(C)C(=O)C(OC)=C(OC)C1=O	-5%	40µM*!	.	.
CCOC(=O)CN1C(=O)C(O)(CC(=O)c2cc(OC)ccc2OC)c2ccccc21 (configuration not stated)	1%	11%	-4%	-7%
CC(C)(C)NC(=O)c1cnn(-c2ccccc2)c1C1CCN(C(=O)OC(C)(C)C)CC1	16%	6%	5%	7%
Cc1ccc2cccc(O)c2n1	.	.	4%	4%
Cc1ccc(NC(=O)c2cc(N3C(=O)C=CC3=O)ccc2N2CCOCC2)cc1Cl	?	45µM*	-9%	3.5µM*
SMILES	GCN5L2 inh	VDR inhibitor	TrxR1 substrate	TrxR1 inh
Cc1cc(C)c2nccc(C)c2c1	.	.	0%	0%
O=C(O)CC1=C(O)C(=O)N(c2ccccc2)C1c1ccccc1 (configuration not stated)	-4%	4%	-8%	45µM*
CN(C)c1ccc(C=O)cc1Cl	.	.	-9%	-3%
O=C(CCN1CCC(c2ccccc2)C1)c1ccc2c(c1)OCCO2 (configuration not stated)	-9%	14µM*	3%	0.28µM*
CC(=O)O[C@@H]1[C@@H](O)CN[C@@H]1Cc1ccccc1	.	?	-8%	40µM*
O=C(CCNS(=O)(=O)c1cccc(Cl)c1)OCC(=O)N1CCN(C(=O)c2ccco2)CC1	0%	-6%	11%	50µM*
COC(=O)c1sc(N)c(C(=O)OC)c1COC(=O)c1c(C)noc1C	-3%	1%	3%	21%
CCOC(=O)c1cc([N+](=O)[O-])cc([N+](=O)[O-])c1Sc1ncnc2nc[nH]c12	.	50µM*	0%[57.1 µM]	0.45µM*
CC(C)c1nc(N2CCN(C(=O)c3ccccc3)CC2)c(C#N)c2c1COC(C)(C)C2	-2%	-8%	35%[57.1 µM]	0%[57.1 µM]
CS(=O)(=O)c1ccc(C(=O)OCc2nnc(-c3ccccc3)o2)cc1[N+](=O)[O-]	-16%	?	5%	1µM*
O=C1CC(N2CCN(c3ccccn3)CC2)C(=O)N1c1ccc(F)cc1 (configuration not stated)	-2%	9%	5%[57.1 µM]	28%[57.1 µM]
Cc1c(C#N)c(NC(=O)CCl)n(Cc2cccs2)c1C	-2%	-26%	9%	3.5µM*
CC(CCc1ccccc1)NC(=O)COC(=O)c1ccc(S(C)(=O)=O)c([N+](=O)[O-])c1 (configuration not stated)	-13%	?	2%[57.1 µM]	0.79µM*
O=C1CNC(=O)/C1=C\c1ccc(O)cc1	1%	-14%	?	20µM*
S=C(NNC(=S)Nc1ccccc1)Nc1ccccc1	-3%	71µM*	-1%[57.1 µM]	-27%[57.1 µM]
CN(C)/[N+]([O-])=N/Oc1ccc([N+](=O)[O-])cc1C(F)(F)F	.	.	4%[0.457 µM]	17%
NS(=O)(=O)c1ccc(NC(=S)Nc2cc(Cl)c(Cl)cc2Cl)cc1	-5%	-16%	-3%	35µM*
CS(=O)(=O)C1=NSC2=NC(=O)/C(=C\c3ccc(OS(=O)(=O)c4ccccc4)cc3)C(=N)N21	?	35µM*	0%	5%
COc1ccc([C@@H]2CC(=O)c3c(O)cc(O[C@H]4O[C@@H](CO[C@H]5O[C@@H](C)[C@@H](O)[C@@H](O)[C@@H]5O)[C@@H](O)[C@@H](O)[C@@H]4O)cc3O2)cc1O	4%[21.4 µM]	1%	.	.
Cc1ccc(NC(=O)CC2SC(=O)N(c3ccccc3)C2=O)cc1 (configuration not stated)	-23%	28µM*	1%	?
CCCCC1=CC2=CC(=O)C(C)(OC(=O)CCC(=O)OC)C(=O)C2=CO1 (configuration not stated)	.	1%	.	.
COc1ccc(/C=C/C(=O)c2cc(F)ccc2OC(=O)c2ccc(OC)c(OC)c2)cc1OC	2%	-22%	-2%	15%
CN(Cc1cccc(C(F)(F)F)c1)C(=O)C1CCC(=O)N(CC2CCCCC2)C1 (configuration not stated)	-3%	-21%	-3%	7%
COc1cc(N(C)C)ccc1/C=C/c1ccnc2ccccc12	.	.	-1%	10%
O=C(NC1CCCC1)C(c1ccc(Cl)cc1)N1CCc2ccccc21 (configuration not stated)	?	89µM*	-5%	9%
O=C1CCC[C@@H]2[C@@H](Cc3ccccc3)[C@@H](Nc3ccccc3)C[C@@H]3CCN1[C@@H]32	.	.	0%	8%

Compound activity: PubChem BioAssay, National Center for Advancing Translational Sciences (NCATS)
